Data from US20200347384, “Screening artificial nucleic acids by particle display” (THE REGENTS OF THE UNIVERSITY OF CALIFORNIA, published 2020).

Assays:
[1] = target: T1, HIV-1 reverse transcriptase (HIV RT) (Human immunodeficiency virus, UniProt P03366;P03366 P03366:600-1159,P03366:600-1039); assay: MST; two 5' flanking nucleotides deleted; conditions: tags: His-tag (inferred from Ni-NTA immobilisation); XNA; TNA at all positions
[2] = target: T1, HIV-1 reverse transcriptase (HIV RT); assay: MST; five 3' flanking nucleotides deleted; conditions: tags: His-tag (inferred from Ni-NTA immobilisation); XNA; TNA at all positions

Sequence	binding signal [1]	binding signal [2]
TAGTAAATTGATTTAAAAATTTCATAAATGCTACATAA	~3 fold reduction in affinity	–
AATAGTAAATTGATTTAAAAATTTCATAAATGCTA	–	~3 fold reduction in affinity
